Assay outcomes as filed in PubChem BioAssay.
Only some compounds are listed: those with a hit (about 7.3% of all), similar ones and a draw of the others.
Tau FP inhib: qHTS for Inhibitors of Tau Fibril Formation, Fluorescence Polarization | Microtubule-associated protein tau (Homo sapiens), P10636 | K18 P301L tau heparin fibrillization, Alexa594 FP, 6 h | Potency, µM (highest dose often 57.7 µM), inactives show at the top dose activity, negative = inhibition, usual class: inhibitors | 0.39% of 280,000 active | AID 1468, 2008; further: nearly all actives have a fitted effect of over 55% in size
Target sequence (P10636 561-689 P618L limits assumed): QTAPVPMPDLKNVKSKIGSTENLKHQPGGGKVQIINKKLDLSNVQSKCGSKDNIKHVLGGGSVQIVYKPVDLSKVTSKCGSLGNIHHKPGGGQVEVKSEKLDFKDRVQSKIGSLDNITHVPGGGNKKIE
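Read-out: fluorescence polarization of Alexa 594-labeled tau (0.24 uM), 555 nm excitation, 632 nm emission. Mixtures held 15 uM unlabeled K18 P301L, compound and 20 uM heparin, pH 7 acetate buffer, incubated 6 hr at 37 C.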
Tau fluor cs: Counterscreen qHTS for Inhibitors of Tau Fibril Formation, Fluorescence Polarization; tau K18 P301L Alexa594 fluorescence, heparin fibrillization; Potency, µM (top dose mostly 57.7 µM), without a hit: top-dose activity change, negative = decrease; 0.93% of 280,000 active; further: nearly all actives have a fitted effect of over 55% in size
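Human K18 P301L tau (15 uM unlabeled plus 0.24 uM Alexa 594-labeled, final) in 100 mM sodium acetate pH 7 was mixed with compound and 20 uM heparin and incubated 6 hr at 37 C.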
RORg inh: qHTS for inhibitors of ROR gamma transcriptional activity; Drosophila S2 Gal4-RORgamma UAS-luciferase reporter, 20 h; Potency, µM (titrated, usually from 53.6 µM), without a hit: at the top dose activity change, negative = inhibition, usual class: inhibitors; Nuclear receptor ROR-gamma (Mus musculus), P51450; 5.4% of 310,000 active; further: nearly all actives have a fitted effect of over 60% in size
Target sequence (P51450 whole entry, looked up, the tested form may be a part): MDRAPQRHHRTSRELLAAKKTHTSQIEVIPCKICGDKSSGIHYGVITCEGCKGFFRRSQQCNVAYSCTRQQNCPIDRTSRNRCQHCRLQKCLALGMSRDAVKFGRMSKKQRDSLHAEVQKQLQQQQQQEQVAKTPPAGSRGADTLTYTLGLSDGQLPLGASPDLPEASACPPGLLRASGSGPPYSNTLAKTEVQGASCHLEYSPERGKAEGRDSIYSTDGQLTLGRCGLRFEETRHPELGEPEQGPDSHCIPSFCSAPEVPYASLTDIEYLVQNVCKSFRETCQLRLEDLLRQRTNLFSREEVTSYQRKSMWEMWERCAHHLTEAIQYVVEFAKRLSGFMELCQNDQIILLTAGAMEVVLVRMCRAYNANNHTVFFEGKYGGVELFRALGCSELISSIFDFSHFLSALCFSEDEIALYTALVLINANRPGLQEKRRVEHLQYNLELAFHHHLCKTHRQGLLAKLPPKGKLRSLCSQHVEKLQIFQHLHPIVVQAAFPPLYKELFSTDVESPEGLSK
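Schneider cells (Drosophila), stable Gal4 DBD–ROR gamma + UAS-luc; 1 hr cmpd preincubation; Cu2+ induction 700 uM final; 20 hr ambient; luminescence.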
Gal4-VP16 FLuc: VP16 counterscreen qHTS for inhibitors of ROR gamma transcriptional activity | 3.5% of 310,000 active | Drosophila S2 Gal4-VP16 UAS-luciferase, luminescence, 20 h | AID 2546, 2010 | Potency, µM (titrated, usually from 53.6 µM), for inactives: top-dose activity, negative = inhibition, actives largely listed as inhibitors;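 further: Gal4-VP16 expression switched on by copper sulfate through the metallothionein promoter; nearly all actives have a fitted effect of over 50% in size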
Tau fibril ThT: qHTS for Inhibitors of Tau Fibril Formation, Thioflavin T Binding | Microtubule-associated protein tau (Homo sapiens), P10636 | recombinant tau K18 P301L, heparin-induced fibrillization, ThT fluorescence | Potency, µM (series often up to 57.4 µM), for inactives: top-dose activity, negative = inhibition, hits mostly inhibitors | 2.1% of 270,000 active | AID 1460, 2008; further: nearly all actives have a fitted effect of over 55% in size
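Using a mix of unlabeled (15 uM) and Alexa 594-labeled (0.24 uM) tau K18 P301L, heparin-triggered fibrillization over 6 hr at 37 C was scored by ThT fluorescence.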
* hit, by the source's call; ? = inconclusive; . = no result given; [ ] = remark or other dose. The call rests on the fitted dose curve; in most records, active means well fitted curve in the direction sought with a large enough effect; inconclusive means small, poorly fitted or top-dose-only effect, or another doubt; inactive means no such curve, though single readings can be large; an effect the other way counts as inactive or inconclusive. On the % scale 0 is the no-effect control and ±100 the full control effect; potency means the concentration at half of the fitted maximal effect.

SMILES	Tau FP inhib	Tau fluor cs	RORg inh	Gal4-VP16 FLuc	Tau fibril ThT
CC1CC(C)(C)CC2(C1)NC(=S)N(c1ccccc1)N2 (centres undefined)	-1.6%	-16.0%	7.08µM*	?	-20.3%
Cc1ccc(O)c(NC(=O)c2noc3c2CCCCC3)c1	?	25.1µM*[quencher]	-36.2%	?	-10.6%
COCCCNC(=O)CCCn1c(=O)c2cccn2c2cccnc21	11.2%	9.5%	.	.	0.2%
Cc1[nH][nH]c(=O)c1C(c1ccc(-c2ccc(Cl)c(C(=O)O)c2)o1)c1c(C)[nH][nH]c1=O	?	-15.6%	7.7%	-5.8%	10µM*
Cc1cccc(CCNC(=O)c2cccc(N3CCCC3=O)c2)c1	.	.	10µM*	-14.5%	.
S=c1[nH]cnc2sc(Nc3ccccc3)nc12	?	-22.8%	1µM*	2.51µM*	?
FC(F)(F)c1ccncc1-c1nnnn1-c1ccc(Cl)cc1	0.8%	-7.4%	12.7%	-8.3%	-3.5%
NC(=NC1C2CC3CC(C2)CC1C3)Nc1ccc(I)cc1 (centres undefined)	2.1%	-1.8%	-6.1%	-3.5%	7.8%
CCc1cc2c(nc1CC)CCN(CC/C(C)=N/O[C@@H](C)c1cn([C@H](CO)Cc3ccccc3)nn1)C2	-0.7%[11.6 µM]	-5.6%[11.6 µM]	-6.5%[10 µM]	11.7%[10 µM]	-5.5%[11.5 µM]
O=C(/C=C/c1cccnc1)c1ccccc1O	4.7%	3.2%	17.8µM*	?	-14.6%
Cc1cc(CCC(=O)O)c(C)cc1CCC(=O)O	2.8%	8.4%	-38.9%	-0.3%	-1.5%
CN1C(=O)/C(=C/c2cc(C(C)(C)C)c(O)c(C(C)(C)C)c2)NC1=S	-1.8%	-20.4%	7.08µM*	?	-8.3%
O=Cc1ccccc1OCCCOc1cccc2cccnc12	.	.	2.4%	-28.6%	.
CCCc1cc(=O)[nH]c(Nc2cc(Cl)cc(Cl)c2)n1	11.2µM*	?	.	.	11.8%
CCN1C(=O)c2ccccc2Sc2ccc(NC(=O)Nc3cccc([N+](=O)[O-])c3C)cc21	15.8µM*	?	.	.	0.7%
C=C1CCc2c([nH]c3ccc(OCC(C)C)cc23)C1=O	.	.	14.1µM*	?	.
COc1ccc(NC(=O)/C(C#N)=C\c2ccc(-c3cccc(C(=O)O)c3C)o2)cc1	.	.	3.98µM*	?	.
Cc1ccc(S(=O)(=O)N(CCc2ccccc2)CC(=O)Nc2cc(C)ccc2C)cc1	0.6%	-4.4%	.	.	4.6%
CCCCc1nnc(NC(=O)C23CC4CC(CC(NC(C)=O)(C4)C2)C3)s1	.	.	0.7%	0.2%	.
COc1cccc(/C=N/NC(=O)NC2CCCCC2)c1O	0.1%	-14.5%	6.31µM*	8.91µM*	-16.4%
COc1ccc(C(=O)N/N=C/c2cccc3cccnc23)cc1	2.9%	-3.8%	0.562µM*	2.24µM*	-16.5%
COc1ccc(CCNC(=O)c2cc(Nc3ccccc3)nc3ccccc23)cc1OC	?	?	.	.	-9.2%
Cc1ccc(N2CCN(C(=O)Nc3cn(CC(C)C)c(=O)c4ccccc34)CC2)c(C)c1	2.1%	-16.4%	.	.	?
O=C(N/N=C/c1cccn1-c1ccc(O)cc1)c1cccc2ccccc12	.	.	17.8µM*	15.8µM*	.
CCC1NC(=S)N(C2CCCCC2)C1=O (centres undefined)	-12.9%	2.4%	11.2µM*	?	-1.8%
SMILES	Tau FP inhib	Tau fluor cs	RORg inh	Gal4-VP16 FLuc	Tau fibril ThT
C=C(C)c1cccc(C(C)(C)NC(=O)NNC(=O)c2ccccc2O)c1	.	.	-0.7%	1.0%	.
COCC(=O)N1CCC2(CCN(Cc3ccccc3)CC2)CC1	.	.	-15.5%	-11.7%	.
O=C(Cc1ccccc1)N/N=C/c1ccc2c(c1)OCO2	9.3%	6.6%	40.4%	-2.8%	13.0%
CC(/C=N/Nc1nc(C)cc(=O)[nH]1)=C\c1ccccc1	-4.5%	-10.4%	-1.6%	?	?
CC(C)=NNc1nc(-c2ccccc2)c(C)s1	8.4%	?	11.2µM*	-25.8%	?
CC(C)C(=O)N1CCN(c2ccc([N+](=O)[O-])c(NC(C)c3ccccc3)c2)CC1 (centres undefined)	1.5%	-23.8%	21.9%	-11.8%	15.8µM*
COc1ccccc1NC(=O)c1sc2nc(-c3ccco3)ccc2c1N	8.6%	?	1.7%	11.8%	?
O=[N+]([O-])c1ccc(Cl)c(-c2ccc(/C=N/n3cnnc3)o2)c1	.	.	17.9%	3.7%	.
CCC(CC)NC(=O)c1oc2ccccc2c1COc1ccccc1	5.9%	5.4%	?	28.2µM*	5.5%
O=C(CCSCCC(=O)NCc1ccco1)NCc1ccco1	?	-21.3%	-14.4%	2.5%	14.1µM*
O=C(Nc1ccccc1)Nc1csc2ccccc12	?	11.2µM*[quencher]	4.4%	-2.4%	?
O=C(CSc1ccc([N+](=O)[O-])cc1)NNC(=O)c1ccccc1F	.	.	2.2%	2.9%	.
CCCN1CCN(CCNC(=O)Nc2ccc(OC)cc2OC)CC1	5.3%	3.3%	.	.	7.0%
O=C(NC(=S)Nc1ccccc1N1CCCC1)c1cccc(F)c1	0.5%	?	3.16µM*	7.94µM*	?
CC(=O)Nc1ccc(Nc2nc(-c3cc4ccccc4oc3=O)cs2)cc1	.	.	41.5%	-1.6%	.
S=C(NCCc1ccccc1)NN=C1CCCCCC1	2.7%	1.4%	-15.0%	0.6%	-0.2%
CC(=O)c1cccc(NC(=O)CN2C(=S)NC(C)(C)CC2C)c1 (centres undefined)	-1.0%	1.2%	0.4%	15.9%	3.7%
Cc1ccc(-c2nnc(Nc3ccc(O)cc3)c3ccccc23)cc1S(=O)(=O)N1CCCCC1	16.6%	4.47µM*[quencher]	.	.	-1.7%
C=CCn1c(O)c(N=Nc2ccccc2C)c2ccccc21	-17.3%	-14.6%	-13.7%	0.4%	?
O=C(NCc1ccccc1F)C1CCCN1S(=O)(=O)c1ccc(F)cc1 (centres undefined)	.	.	?	-2.5%	.
O=C(NNc1c2ccccc2nc2ccccc12)c1ccc(Cl)cc1	.	.	11.6%	-19.4%	.
